Consider 6 molecules from PubChem BioAssay AID602350 (Broad Institute, 2012).

Measured potencies and affinities stand elsewhere. Calls of active or inactive are those of the source.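 Rule for the calls: active = absorbance falls by 30% or more versus neutral controls, with a potency fitted within twice the top valid dose; inconclusive = no clear call, values can overlap the other calls; inactive = change opposite to expected direction, plus the rest.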

Protein disulfide-isomerase (Homo sapiens), sequence (P07237 whole entry, looked up): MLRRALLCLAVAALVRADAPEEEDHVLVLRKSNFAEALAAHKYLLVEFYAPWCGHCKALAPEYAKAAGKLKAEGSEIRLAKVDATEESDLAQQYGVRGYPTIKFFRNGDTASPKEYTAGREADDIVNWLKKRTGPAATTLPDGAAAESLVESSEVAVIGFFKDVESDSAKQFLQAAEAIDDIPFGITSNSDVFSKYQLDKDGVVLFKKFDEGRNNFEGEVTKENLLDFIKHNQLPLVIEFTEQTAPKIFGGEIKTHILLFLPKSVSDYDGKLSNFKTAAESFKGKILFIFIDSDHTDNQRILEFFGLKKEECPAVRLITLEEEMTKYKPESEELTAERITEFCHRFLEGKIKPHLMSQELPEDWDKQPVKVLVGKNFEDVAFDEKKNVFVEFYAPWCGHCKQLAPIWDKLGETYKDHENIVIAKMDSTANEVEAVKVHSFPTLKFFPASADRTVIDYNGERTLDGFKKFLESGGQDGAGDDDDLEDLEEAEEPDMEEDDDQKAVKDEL

The assay addresses Protein disulfide-isomerase (Homo sapiens) (UniProt P07237). The experiment in a line: PDI inhibitors, insulin aggregation turbidity, dose response, biochemical, absorbance, cherry-picked samples (AID 602350). The following applies: recombinant PDI insulin aggregation, absorbance 650 nm, 90 min; series mostly up to 19.5 µM.
Take `CCOC(=O)C1(CCOc2ccccc2)CCN(Cc2cccc(O)c2)CC1`: the outcome was inactive. The entry for `CN1CCN(CCOC2c3ccccc3CSc3ccc(Cl)cc32)CC1` (stereo unspecified) is “inactive”; for `C[C@H]1CCCC(=O)CCCCCc2cc(O)cc(O)c2C(=O)O1` it is “inactive”; for `CCOC(C(=O)OCCCN(CC)CC)(c1ccccc1)c1ccccc1` it is “inactive”. With `NC(=O)CSc1nnc([C@@H](N)Cc2c[nH]c3ccccc23)o1` the entry was “inactive”; with `CC(Cc1ccc(O)cc1)NCC(O)c1ccc(O)c(O)c1` (stereo unspecified), “inactive”.
